Assay results reported in PubChem BioAssay AID977606 (Broad Institute, 2014).
Among all 1,500 compounds or so, about 430 (29%) were called active. No rule for the calls is given here. Only a sample is shown. Measured potencies and affinities stand elsewhere.

Assay: insulin secretion activators without glucose, dose response, counter-screen for glucose-dependent insulin secretion activators, cell-based, INS-1E, Gaussia luciferase, luminescence, cherry-pick (AID 977606)
Settings: INS-1E Gaussia luciferase insulin secretion, no glucose, 100% = twice neutral-control luminescence; series mostly up to 35 µM

| Structure (SMILES) | outcome |
| --- | --- |
| O=C(CCCC(=O)c1ccccc1)NCc1ccccc1 | inactive |
| CCCn1c(=O)c(C(=O)NCc2ccccc2)c(O)c2ccccc21 | inactive |
| O=C(CCc1nc2ccccc2c(=O)[nH]1)NNC(=O)c1cccc(Cl)c1 | inactive |
| CCOc1ccc(CCNC(=O)COC(=O)c2nccnc2N)cc1OCC | inactive |
| COc1ccccc1C(C)NS(=O)(=O)c1ccc(Cl)nc1 (stereo unspecified) | inactive |
| CN(C)CCCN(C(=O)CCOc1ccccc1)c1nc2ccc(F)cc2s1 | inactive |
| COc1ccc(S(=O)(=O)N2CCC(C(=O)NCc3ccccn3)CC2)cc1OC | inactive |
| COc1cc2c(cc1OC)CN(C(=O)CNS(=O)(=O)c1ccc(C)c(C)c1)CC2 | inactive |
| Cc1ccc(-c2[nH]nc3c2C(c2cccnc2)C(C#N)=C(N)O3)cc1 (stereo unspecified) | inactive |
| CC(=O)c1c(O)c2cccc3c2n(c1=O)CCC3 | inactive |
| Cc1cccnc1NC(=O)c1ccc(S(=O)(=O)N2CCCCC2)cc1 | inactive |
| O=C(NCCC1CCCCN1S(=O)(=O)c1ccc(F)cc1)C(=O)NCc1cccnc1 (stereo unspecified) | inactive |
| CCOc1ccc(NC(=O)[C@@H](NC(=O)OCc2ccccc2)[C@@H](C)CC)cc1 | inactive |
| CCOc1cc(OCC)cc(C(=O)Nc2cccnc2)c1 | inactive |
| Cc1ccc2c(=O)cc(C(=O)NC3CCS(=O)(=O)C3)oc2c1C (stereo unspecified) | inactive |
| CCOC(=O)N1CCN(C(=O)COc2ccccc2OC)CC1 | inactive |
| CN1CCCCCC1C(=O)N1CCC(N2CCC(C(=O)N3CCOCC3)CC2)CC1 (stereo unspecified) | inactive |
| C/C(=N/NC(=O)c1ccc(Br)s1)c1ccncc1 | inactive |
| O=C(Nc1ncn[nH]1)c1ccc(Cl)c(Cl)c1 | inactive |
| C/C(=N/NC(=O)c1ccc(Br)o1)c1ccncc1 | inactive |
| Cc1ccc(C(=O)Nc2cccc(C(=O)N/N=C/c3ccc(F)cc3)c2)cc1 | inactive |
| COc1ccc(CC(=O)N2CCc3cc(OC)c(OC)cc3C2)cc1 | inactive |
| COc1cccc(-n2c(=O)c3ccccc3n(CC(=O)NCC3CCCO3)c2=O)c1 (stereo unspecified) | inactive |
| O=S(=O)(c1ccc(-c2csc(Nc3ccc(Br)cc3)n2)cc1)N1CCCC1 | inactive |

| Structure (SMILES) | outcome |
| --- | --- |
| O=c1[nH]nc(-c2ccc(F)cc2)cc1Cc1cccs1 | inactive |
| CCOCC(=O)Nc1c(C(=O)OCC)oc2ccccc12 | inactive |
| CCCCNC(=O)c1ccccc1NC(=O)C1=C(C)OCCS1 | inactive |
| CCCCNC(=O)C1(C)CCN1C(=O)Cc1cccc2ccccc12 (stereo unspecified) | inactive |
| COc1ccc(CNC(=O)CN2C(=O)NC3(CCCCCC3)C2=O)cc1 | inactive |
| CCOC(=O)C1=C(COC(=O)c2cccs2)NC(=O)NC1C (stereo unspecified) | inactive |
| CCOc1ccc(CCNC(=O)COC(=O)c2cccc(N(C)C)c2)cc1OCC | inactive |
| O=S(=O)(NCc1ccccc1)c1ccc(-n2cccn2)cc1 | inactive |
| CCCCc1nc(N)c(C#N)c(-c2ccco2)c1CCC | inactive |
| CC(C)n1cc(/C(N)=N/O)c(=O)n(Cc2ccccc2)c1=O | inactive |
| CCCc1nc(N)sc1C(=O)OCC | inactive |
| Cc1nc2ccccc2c2nc(NC(=O)C(F)(F)F)nn12 | inactive |
| COC(=O)C[C@@H]1C=C[C@H](NC(=O)Cc2ccccn2)[C@@H](CO)O1 | inactive |
| CCCOC(=O)Nc1ccc(S(=O)(=O)Nc2ncccn2)cc1 | inactive |
| CCCc1cc(=O)oc2cc(C)cc(OCC(=O)Nc3ccc(S(N)(=O)=O)cc3)c12 | inactive |
| Cc1[nH]n(-c2ccc(Br)cc2)c(=O)c1/C=N/NC(=O)c1ccccc1 | inactive |
| Cn1cc(Br)c(C(=O)NNC(=O)c2ccccc2)n1 | inactive |
| O=S(=O)(c1ccc(NCCCO)nc1)N1CCOCC1 | inactive |
| CCOC(=O)c1cn(-c2ccccc2)nc1-c1ccncc1 | inactive |
| CCOc1ncccc1C(=O)OCC(=O)NCCc1ccc(S(N)(=O)=O)cc1 | inactive |
| COCCNc1nc(NCCCN(C)C)c2sccc2n1 | inactive |
| CCCc1nnc2n1N=C(c1ccc(OC)c(OC)c1)CS2 | inactive |
| O=S(=O)(c1cccs1)N1CN(C2CCCCC2)c2nc3ccccc3nc21 | inactive |
| Cc1nc(N)c(C#N)c(-c2cccnc2)c1-c1ccccc1 | inactive |

| Structure (SMILES) | outcome |
| --- | --- |
| O=C1NC(c2ccccc2)c2c(-c3ccccc3)n[nH]c21 (stereo unspecified) | inactive |
| C=CCN1C(=O)c2n[nH]c(COC)c2C1c1ccc(F)cc1 (stereo unspecified) | inactive |
| CNC(=O)C(=O)NCC1OCCCN1S(=O)(=O)c1ccc(F)cc1C (stereo unspecified) | inactive |
| COc1ccc(-c2ocnc2C(=O)Nc2ccc(N3CCOCC3)cc2N2CCOCC2)cc1OC | inactive |
| O=C(Cc1ccsc1)NNC(=O)c1ccccc1Cl | inactive |
| C/C=C1\COC(C(=O)NCc2ccccc2)(C(F)(F)F)C=C1C=C(C)C (stereo unspecified) | inactive |
| CCC(CC)NC(=O)CN1CCN(S(=O)(=O)c2cccs2)CC1 | inactive |
| COc1ccc(CCNC(=O)CCCc2nnc3n(C)c(=O)c4sccc4n23)cc1OC | inactive |
| Cc1cc(Oc2cccnc2)ccc1NC(=O)Cc1cn(C)c2ccccc12 | inactive |
| Cc1ccc2c(c1)N(C(C)C(=O)NCc1cccs1)C(=O)CO2 (stereo unspecified) | inactive |
| CCCn1c(C)cc(C)c(C#N)c1=O | inactive |
| COCC(=O)N(C)C[C@H]1Oc2cc(Br)ccc2S(=O)(=O)N([C@H](C)CO)C[C@H]1C | inactive |
| C[C@H]1CN([C@@H](C)CO)C(=O)c2cc(C#CCc3ccccc3)cnc2O[C@@H]1CN(C)C(=O)C1CC1 | inactive |
| COc1ccccc1-c1cnc2c(c1)C(=O)N([C@H](C)CO)C[C@@H](C)[C@@H](CN(C)C(C)=O)O2 | inactive |
| C[C@H](CO)N1C[C@H](C)[C@@H](CN(C)C(=O)CC2CC2)Oc2cc(C#CC(C)(C)O)ccc2S1(=O)=O | inactive |
| Cc1c(P(=S)(c2ccccc2)c2ccccc2)[n+]2ccccc2n1C/C=C/c1ccccc1 | inactive |
| COc1cc2c(cc1OC)-c1cc(Nc3ccccc3Br)nc(=O)n1CC2 | inactive |
| CCNc1nc(C)nc2c1oc1ccccc12 | inactive |
| O=C(COC(=O)c1ncc(Cl)c(Cl)c1Cl)NC1CCS(=O)(=O)C1 (stereo unspecified) | inactive |
| Fc1ccccc1-c1nnc2ccc3ccccc3n12 | inactive |
| O=c1c2ccccc2nnn1Cc1ccccc1 | inactive |
| CCc1nc2n[nH]c(N)c2c2c1CCCC2 | inactive |
| COCCNc1nc(NCCCN2CCCC2=O)c2sccc2n1 | inactive |
